Results from PubChem BioAssay (NCI).
This is part of a sample that, as a whole, favours compounds with a hit. Of some 83,000 tested, about 20% had one in any assay.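 Cells were grown in 96-well plates and exposed to the test compound at a single concentration for 48 hours; results are reported as percent growth, with values below 10 considered active.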 Values without a mark were called inactive. Activity calls are given as the source filed them.

Legend:
Assay in all cases: NCI-60 one-dose screen, 48 h (100 = growth as untreated, 0 = no growth, -100 = all killed)
Conditions in all cases: 10 µM unless noted
SR leukemia = tested on: SR leukemia
RPMI-8226 leukemia = tested on: RPMI-8226 leukemia
OVCAR-8 ovarian = tested on: OVCAR-8 ovarian
OVCAR-5 ovarian = tested on: OVCAR-5 ovarian
OVCAR-4 ovarian = tested on: OVCAR-4 ovarian
SK-OV-3 ovarian = tested on: SK-OV-3 ovarian
IGROV1 ovarian = tested on: IGROV1 ovarian
OVCAR-3 ovarian = tested on: OVCAR-3 ovarian
HS 578T breast = tested on: HS 578T breast
NCI/ADR-RES ovarian = tested on: NCI/ADR-RES ovarian

| SMILES | growth (SR leukemia) | growth (RPMI-8226 leukemia) | growth (OVCAR-8 ovarian) | growth (OVCAR-5 ovarian) [%] | growth (OVCAR-4 ovarian) | growth (SK-OV-3 ovarian) [%] | growth (IGROV1 ovarian) | growth (OVCAR-3 ovarian) | growth (HS 578T breast) | growth (NCI/ADR-RES ovarian) |
| --- | --- | --- | --- | --- | --- | --- | --- | --- | --- | --- |
| COc1ccc(NC(=O)c2sc3nc(C)c(C(O)c4ccc(OC)cc4)cc3c2N)cc1 (stereo not given) | 4.21% (active) | 39.8% | 20.4% | 50.6 | 50.4% | 38.5 | 29.1% | 16.7% | 20.1% | 16.1% |
| Cc1c([N+](=O)[O-])cc(C(C)(C)C)cc1[N+](=O)[O-] | 106% | 112% | 98.6% | 91.1 | 115% | 92.3 | 112% | 101% | 99.5% | 103% |
| c1cnc2nc3c(cc2c1)oc1ccccc13 | 80.7% | 94.1% | 100% | 105 | 103% | 121 | 97.2% | 115% | 102% | 100% |
| COc1ccc(-c2nc(N=Nc3c(O)[nH]c4ccccc34)nc(N3CCOCC3)c2C#N)cc1 | 41.7% | 60.2% | 44.2% | 81.9 | 59.5% | 66.8 | 87.8% | 67.4% | 47.5% | 59.7% |
| Cc1ccc(C2CC(c3cccc(Nc4ccncc4)c3)=NN2c2cc(Cl)cc(Cl)c2)cc1 (stereo not given) | 1.17% (active) | 16.1% | -36.5% (active) | 71.1 | 15% | 83.4 | 15.3% | 61.7% | 62.6% | 52.1% |
| N#Cc1c(Nc2ccccc2)nn2cc(-c3nc4ccccc4s3)c(N)nc12 | 74.3% | 91.9% | 70.7% | 88.5 | -13.7% (active) | 90.2 | 65.5% | 97% | 64.3% | 50.6% |
| CN1C(=O)N(C)C2NC(N/N=C/c3ccccc3)=NC21 (stereo not given) | 117% | 138% | 102% | 98.3 | 103% | 115 | 102% | 106% | 94.7% | 104% |
| O=C(OC(OC(=O)c1cc(Cl)cc(Cl)c1)c1cccc2ccccc12)c1ccccc1 (stereo not given) | 94.5% | 98% | 93.7% | 105 | 103% | 101 | 96.5% | 97.6% | 98.2% | 99.7% |
| COc1ccc(C2CC(c3cccc(Nc4ccncc4)c3)=NN2c2ccc(Cl)cc2)cc1 (stereo not given) | 1.94% (active) | 0.0835% (active) | -23.4% (active) | 74.1 | 37.7% | 63.9 | 23% | 39.6% | 60.7% | 62.3% |
| CC(C)CCSc1nc(NNC(N)=O)c(C#N)c(-c2ccccc2)n1 | 105% | 99.4% | 104% | 97.8 | 113% | 107 | 103% | 108% | 112% | 102% |
| COc1ccncc1C#Cc1cncc(C(=O)Nc2ccc(CN3CCN(C)CC3)c(C(F)(F)F)c2)c1 | 9.65% (active) | 25.8% | 36.7% | 22.2 | 30.7% | 32.7 | 11.3% | 43.5% | 11.8% | 54.6% |
| CCCCCCCCCCCC(=O)C(CCCCCCCCCC)C(=O)Nc1ccccc1 (stereo not given) | 99.7% | 99.2% | 103% | 101 | 102% | 108 | 89.2% | 112% | 96.8% | 102% |
| COc1nc(N)nc(-n2c(-c3ccc(C)cc3)nc3ccccc32)c1NCc1ccc(C)cc1 | 80.5% | 81.2% | 94.1% | 88.5 | 95% | 110 | 80.1% | 111% | 83.6% | 90.1% |
| CC1NC(=S)NC(=O)/C1=C/c1cc(=O)oc2c1ccc1ccccc12 (stereo not given) | 94% | 102% | 87.5% | 105 | 95.7% | 94.4 | 91.9% | 100% | 94.4% | 92.7% |
| C[C@H]1[C@H](C)CC[C@]2(CO)CC[C@]3(C)C(=CC[C@@H]4[C@@]5(C)CCCNC(C)(C)[C@@H]5CC[C@]43C)[C@H]12 | -49.9% (active) | -39.7% (active) | 9.93% (active) | 28.4 | 18.5% | 69.6 | -57.9% (active) | 6.84% (active) | 10.5% | 17.6% |
| CCN(CC)CCCC(C)Nc1cc(-c2cccc(OC(F)(F)F)c2)nc2ccc(N3CCCC3)cc12 (stereo not given) | -31.6% (active) | -37% (active) | -5.79% (active) | 31.1 | 34.8% | 82 | 29.9% | 0.648% (active) | -22.3% (active) | 13.4% |
| CC(C)(O)C1CCCN1C(=O)c1ccccc1I (stereo not given) | 106% | 92.6% | 109% | 87.3 | 25.4% | 89.8 | 87.6% | 92.5% | 85.7% | 87.8% |
| COc1ccc(C(=O)c2cc3c(N)c(C(=O)Nc4cccc(Cl)c4C)sc3nc2C)cc1 | -27.1% (active) | 1.21% (active) | 5.92% (active) | 40.9 | 39.2% | 25.9 | 24.8% | -5.77% (active) | 15% | 8.86% (active) |
| CCOC(=O)Oc1c(OC)cc(C(=O)O[C@@H]2C[C@@H]3CN4CCc5c([nH]c6cc(OC)ccc56)[C@H]4C[C@@H]3[C@H](C(=O)OC)[C@H]2OC)cc1OC | -2.39% (active) | -5.39% (active) | 75.9% | 90.5 | 94.7% | 91.9 | 82.3% | 38.5% | 72.1% | 56.5% |
| COc1ccc(Cc2nc3cc(OC)c(OC)cc3c(=O)[nH]2)cc1 | 36.1% | 52.6% | 73.5% | 78.6 | 105% | 148 | 65.7% | 78.9% | 77.5% | 74.8% |
| Fc1ccc2nc3c(cc2c1)CSc1nnc(-c2ccc[nH]c2=S)n1N3 | 90.4% | 95.5% | 105% | 95.4 | 91.5% | 86.9 | 86.7% | 109% | 96.3% | 103% |
| Cc1cccc(Oc2ccc(Nc3ncnc4ccc(NC(=O)CN(C)C)cc34)cc2Cl)c1 | 1.9% (active) | 46.6% | 57.3% | 60.9 | 45.2% | 16 | 3.8% (active) | 40.7% | 68% | 47.2% |
| CCC(C)N(CCNc1cc(OC)cc2cccnc12)CCC(C)C (stereo not given) | 51.8% | 94.1% | 86.6% | 102 | 26% | 68.3 | 66.4% | 64% | 82.9% | 85.5% |
| COc1cc(-c2cc(=O)oc3cc(O)ccc23)c(OC)c2c1OCO2 | 84.2% | 60.2% | 91.6% | 91.6 | 68.9% | 125 | 91.5% | 92.7% | 81.9% | 92.6% |
| ClCC1(Cn2cnc3c(Cl)nc(Cl)nc32)COC1 | 86.1% | 87.7% | 105% | 99.5 | 93.3% | 93.8 | 90.8% | 84.4% | 50.9% | 106% |
| CCN(CC)CCOC(COc1cc(C)cc(C)c1)COc1cc(C)cc(C)c1 | -20.8% (active) | 0.427% (active) | 58.6% | 55.6 | 50.9% | 67.1 | 12.6% | 58.4% | 61.6% | 41.5% |
